Screening results (PubChem BioAssay)
BoNT F protease = blocks Botulinum neurotoxin F light chain protease. Multiplex microsphere protease cleavage assay, flow cytometry. AID 588497. 0.22% of 360,000 active. inhibition, % at 10 µM; in the data active means inhibition above about 35%, passing the limit was not always enough; inconclusive means no clear call, values can overlap the other calls; further: plate controls were buffer without enzyme for full effect and enzyme alone for no effect
Bead autofluor = compound fluorescence in toxin protease inhibitor counterscreen; compound autofluorescence counterscreen, microsphere flow cytometry; active compounds read high; fluorescence intensity (test concentration not listed); 3.1% of 360,000 active; AID 624483; in the data active means fluorescence intensity above about 16000; inconclusive means no clear call, values can overlap the other calls
BoNT-A LC inh2 = BoNT A light chain protease inhibition; inhibition, % at 10 µM; AID 588499; multiplex microsphere protease substrate cleavage, flow cytometry; 0.17% of 360,000 active; further: plate controls were buffer without enzyme for full effect and enzyme alone for no effect
Anthrax LF inh2 = inhibitors of Bacillus anthracis lethal factor protease; P15917; multiplex microsphere protease cleavage assay, LF; inhibition, % at 10 µM; 0.12% of 360,000 active; AID 588501; further: plate controls were buffer without enzyme for full effect and enzyme alone for no effect
PriA SSB inh = inhibitors of Klebsiella pneumoniae PriA binding to SSB C-terminal tail | AID 1272365 | 0.6% of 430,000 active | inhibition, % at 33 µM | AlphaScreen SSBct-PriA binding, biotinylated peptide; in the data active means inhibition mostly above about 37%, no sharp cut-off; inactive means mostly below about 20%;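 further: plate controls were negative control peptide for no effect and reference peptide for full effect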
MazF activator = increases E. coli MazEF RNase cleavage of RNA. 0.32% of 350,000 active. activation, % at 20 µM. FAM/BHQ RNA-DNA oligo cleavage fluorescence, 5 h; in the data active means activation above about 50%
Target sequence (P0AE70 whole entry, looked up): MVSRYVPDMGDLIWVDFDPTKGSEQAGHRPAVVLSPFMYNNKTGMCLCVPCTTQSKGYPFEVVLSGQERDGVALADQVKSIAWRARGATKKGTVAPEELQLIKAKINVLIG
The depositor's hits bear a star; ? = inconclusive; . = not tested or not shown; ! = a repeat was not active. Most compounds without a hit are left out; they make up all but 3.3% or so of the library. Unless noted, no stated cut-off is given here; in the data, active means inhibition above about 30%; inconclusive means no clear call, values can overlap the other calls; inactive means below that.

SMILES	BoNT F protease	Bead autofluor	BoNT-A LC inh2	Anthrax LF inh2	PriA SSB inh	MazF activator
CCC(=O)/C=C1/Sc2ccc(OC)cc2N1CCO	-5.8	5619	-1.5	-0.8	-8.7	1.1
O=[N+]([O-])c1cnccc1Nc1cccc(F)c1	19.5	8975	1.5	-1.3	9.4	11.1
Cn1nc(-c2ccc(N3CCOCC3)c(NS(=O)(=O)c3ccccc3)c2)c2ccccc2c1=O	-5.2	22480*	-6.9	-1.1	8.0	12.7
COc1ccc(C(=O)NC2CCCCCCC2)cc1OC	?	4015	-3.1	14.5	-2.1	-0.4
CC1CCc2c(sc(NC(=O)COC(=O)c3ccccc3NCc3ccco3)c2C#N)C1 (centres undefined)	-2.4	22501*	-0.7	-9.3	-7.5	-2.3
CC(C)(C)NC(=O)CSc1nc2ccccc2n1-c1ccccc1	-12.4	4780	0.2	-3.1	-14.3	-2.5
COc1cc(-c2ccc3oc(-c4ccsc4)cc(=O)c3c2)cc(OC)c1OC	-5.4	4008	0.0	-3.7	1.8	28.8
COc1ccc(NC(=O)CCC(=O)Nc2nnc(C(F)(F)F)s2)c(OC)c1	-2.0	18599*	1.4	-10.2	-12.6	-7.7
CCOC(=O)Nc1ccc(S(=O)(=O)NCCCN2CCOCC2)cc1	-3.3	17393*	-2.2	-3.4	-21.2	-2.8
CCOC(=O)C1(Cc2ccccc2C)CCCN(C(=O)c2ccoc2)C1 (centres undefined)	-1.6	4417	1.3	-1.2	41.5*	4.7
CN(C)CCN(C(=O)c1ccc(C(=O)c2ccccc2)cc1)c1nc2cc3c(cc2s1)OCO3	-0.6	?	0.4	1.6	43.0*!	-15.0
COc1ccccc1-n1c(C[C@H]2CCCN(C(=O)c3cc(C)oc3C)C2)n[nH]c1=O	.	.	.	.	-15.0	.
CCOc1ccc(S(=O)(=O)Nc2ccc(Nc3ccc(-n4cccn4)nn3)cc2)cc1	.	.	.	.	70.0*	.
O=c1[nH]c(NN=Cc2ccc3c(c2)OCO3)nc2ccccc12	.	.	.	.	-1.8	.
Cn1nc(-c2ccc(C(=O)Nc3cccc(Cl)c3)cc2)c2ccccc2c1=O	-5.3	?	?	-21.1	-4.2	101.0*
O=C(NC1CCN(Cc2ccc(Cl)cc2)CC1)c1cn(-c2ccccc2)nc1-c1cccnc1	7.1	21980*	-0.2	-9.2	5.1	-5.0
Cc1cc(C)c(C)c(S(=O)(=O)n2ccnc2)c1C	.	.	.	.	6.0	.
CCOC(=O)c1cn[nH]c1S(=O)(=O)N1CCc2ccccc21	.	.	.	.	13.0	.
Cc1nc(N2CCC(NC(=O)c3csc(C)n3)CC2)cc(C(F)(F)F)n1	.	.	.	.	-12.0	.
O=[N+]([O-])c1cc(F)c(N2CCc3ccccc3C2)cc1N1CCCCCC1	.	.	.	.	65.5*	.
CC(C)Oc1cccc(C(=O)O)c1	7.6	18055*	?	-5.6	-7.1	-1.7
CC(Cn1cncn1)C(=O)Nc1ccc(F)cc1 (centres undefined)	.	.	.	.	12.0	.
CN(C)CCCNCCCNC(=O)C(=NO)c1ccccn1	.	.	.	.	5.4	.
N#Cc1c(SCC(N)=O)nsc1SCc1ccc(Cl)cc1	-0.8	22700*	?	-2.6	-11.6	30.7
O=C(NC1CCCC1)C1C2C=CC(C2)C1C(=O)N1CCOCC1 (centres undefined)	3.4	21400*	?	-1.6	-12.7	7.4
SMILES	BoNT F protease	Bead autofluor	BoNT-A LC inh2	Anthrax LF inh2	PriA SSB inh	MazF activator
COc1ccc(N=Nc2cc(OC)c(N)cc2OC)cc1	-8.8	3937	-0.6	-8.0	61.9*	8.6
CCNC(=S)NNC(=O)c1ccc(OC(F)F)cc1	1.8	23106*	-0.2	-2.2	-14.5	2.1
CCOC(=O)c1sc(NC(=O)CSc2ncn(-c3ccccc3)n2)nc1C	4.4	4318	1.0	2.7	-12.9	-7.0
CS(=O)(=O)N1CCC(C(=O)Nc2ccsc2-c2nc(C3CC3)no2)CC1	.	.	.	.	13.0	.
O=C(CSc1nnc(CNC(=O)c2cccc(C(F)(F)F)c2)o1)NCc1ccccc1Cl	.	.	.	.	-15.0	.
COC(=O)c1sc(N)c(C(=O)OC)c1COC(=O)C1CC(=O)N(Cc2ccco2)C1 (centres undefined)	1.2	21636*	2.0	-0.1	0.4	-10.7
CCC1Oc2ccc(C)cc2N(CC(=O)NCCCN2CCCCC2C)C1=O (centres undefined)	7.3	5358	0.9	-3.3	-13.8	11.6
CN(c1ccc(C(=O)NCc2cccnc2)cc1)S(=O)(=O)c1ccc(Cl)cc1	-1.4	5856	0.1	-2.3	8.6	5.2
COc1ccc(CC(=O)NCc2nc(C)no2)cc1OC	.	.	.	.	5.0	.
Cn1cccc1Cc1nnc(SCC(=O)N2CCN(c3ccccc3)CC2)n1-c1ccc(F)cc1	-2.9	24052*	?	-2.0	19.2	13.5
CCOC(=O)C1CCN(c2c(NCCCN(CC)c3ccccc3)c(=O)c2=O)CC1	-1.0	21430*	?	0.5	-4.0	3.0
O=c1c2ccccc2cnn1-c1ccc(Br)cc1	-1.0	2688	0.2	2.2	-0.5	8.0
O=c1[nH]c(=S)n(CCC2=CCCCC2)c(O)c1C=NCCCn1ccnc1	.	.	.	.	10.4	11.6
Cc1ccc(NC(=O)CSc2nsc(SCC(=O)Nc3ccc(C)cc3C)c2C#N)c(C)c1	-1.6	2857	-0.6	-2.6	-9.0	-40.9
Cn1nc(C(=O)NCc2ccc(F)cc2)c2ccccc2c1=O	0.4	22634*	1.7	-3.1	-10.2	5.2
Cn1c(=O)c2c(ncn2CC(=O)N2CC(n3cc(-c4ccccc4)nn3)C2)n(C)c1=O	.	.	.	.	-5.0	.
c1ccc(-c2nnc(-c3ccccn3)nn2)nc1	-8.6	4490	-1.8	3.1	68.1*	-11.4
CCOc1ccc(N2C(=O)c3cccnc3C2Nc2ccc(Cl)cc2)cc1 (centres undefined)	1.1	21889*	1.9	0.4	14.2	-1.5
Cc1nn(C)c(C)c1S(=O)(=O)N1CCC(C(=O)NC2CCCc3ccccc32)CC1 (centres undefined)	-5.3	6357	-0.6	6.2	-15.4	-3.0
CCCC(=O)Nc1cc(=O)n(C)c(=O)n1C	-0.3	6070	-0.7	-4.4	-20.3	-2.9
CCOC(=O)c1nn(-c2ccc(F)cc2)c(=O)cc1NC(=O)C(CC)CC	.	.	.	.	-14.0	.
Cc1occc1-c1nnc(SCC(=O)Nc2nc(-c3ccccc3)cs2)o1	-1.8	19701*	0.1	2.6	-6.7	8.6
O=[N+]([O-])c1cccc(N/N=C/c2ccc(N3CCOCC3)cc2)c1	-8.8	3560	-1.3	-20.2	.	3.9
CCCCNC(=O)C(CC)Sc1nc2sc(C(=O)OC)c(C)c2c(=O)n1N (centres undefined)	-1.8	10263	-0.6	7.0	-9.2	8.4
COc1ccc2nc(NC(=O)CSc3nnc(C)s3)sc2c1	-4.2	21301*	-2.5	-0.3	-10.7	2.6
SMILES	BoNT F protease	Bead autofluor	BoNT-A LC inh2	Anthrax LF inh2	PriA SSB inh	MazF activator
COc1cc(NC(=O)c2ccc(F)cc2)ccc1NC(=O)c1cc2ccccc2o1	.	.	.	.	12.9	-22.8
Cc1ccc2nc(C)cc(C(=O)OCC(=O)Nc3c(C)n(C)n(-c4ccccc4)c3=O)c2c1	1.8	4330	-0.5	-5.0	4.1	5.2
Nc1nc(Cn2nnc(-c3ccccc3Cl)n2)nc(N2CCOCC2)n1	-3.8	23188*	?	-3.9	-9.3	-7.2
CC1(C)CC(=O)c2c(O)cc(OCc3ccc(Br)cc3)cc2O1	1.9	22502*	1.8	-3.0	-28.8	-17.5
COc1cccc2cc(C(=O)N3CCCC(Cc4nc(-c5cnccn5)no4)C3)oc12 (centres undefined)	.	.	.	.	-5.0	.
Cc1cc(C)n2nc(C(=O)Nc3ccc4c(c3)OCO4)cc2n1	0.5	22219*	2.5	-5.1	1.6	-3.3
